D2 ag-1: HTS Assay for Allosteric Agonists of the Human D2 Dopamine Receptor: Primary Screen for Agonists; D(2) dopamine receptor (Homo sapiens), P14416; HEK293 T-REx D2 cells, calcium flux agonist mode; 340,000 compounds, 0.53% hits; AID 485358, 2010; activation, % at 2 µM;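 active = activation over 3 SD above normal in the single-dose calcium agonist read, cut at about 30% in these data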; also: 0% is about no effect
Target sequence (P14416 whole entry, looked up): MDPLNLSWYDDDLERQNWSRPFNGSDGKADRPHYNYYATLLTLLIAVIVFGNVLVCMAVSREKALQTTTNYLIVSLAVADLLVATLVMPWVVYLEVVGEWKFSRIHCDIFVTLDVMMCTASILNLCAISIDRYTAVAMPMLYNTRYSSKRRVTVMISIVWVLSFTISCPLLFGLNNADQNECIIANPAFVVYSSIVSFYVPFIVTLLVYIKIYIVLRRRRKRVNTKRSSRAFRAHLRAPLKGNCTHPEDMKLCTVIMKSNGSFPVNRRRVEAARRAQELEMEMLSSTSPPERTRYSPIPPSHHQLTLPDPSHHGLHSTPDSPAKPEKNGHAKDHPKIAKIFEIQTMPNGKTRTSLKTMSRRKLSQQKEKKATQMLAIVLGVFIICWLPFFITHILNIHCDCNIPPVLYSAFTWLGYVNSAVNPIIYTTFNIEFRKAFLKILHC
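In this primary screen, compounds producing a positive calcium signal within 180 s of addition to tetracycline-induced, force-coupled HEK293 Trex D2 cells are flagged; cells are dye-loaded with a no-wash calcium kit beforehand.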
D2 PAM-1: Beta-Arrestin HTS for Positive Allosteric Modulators of the Human D2 Dopamine Receptor: Potentiators. potentiation, % (no concentration beside the values). AID 624464, 2012. 360,000 compounds, 0.23% hits. DiscoveRx D2 beta-arrestin cells, luminescence, 90 min; 100% = 57 uM dopamine signal; in the data active = potentiation above about 50%; inconclusive = mostly about 30% to 49%
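PathHunter beta-arrestin assay in DiscoveRx D2 cells. Compounds were added with an EC20 of dopamine (50 nM final) for 90 min at 37 deg C. Luminescence was read 1 h after detection reagent, with 57 uM dopamine as the EC100 control.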
D2 PAM-2: HTS Assay for Positive Allosteric Modulators of the Human D2 Dopamine Receptor: Primary Screen for Potentiators; D(2) dopamine receptor (Homo sapiens), P14416; HEK293 T-REx D2, calcium flux, EC20 dopamine potentiation; potentiation, % at 10 µM; 340,000 compounds, 0.34% hits; AID 485347, 2010;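 active = potentiation over 3 SD above the plate norm, cut at about 30% in these data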; also: 0% is about no effect
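Using a no-wash calcium dye in inducible, force-coupled HEK293 Trex cells expressing D2, we tracked fluorescence each second for 180 s after compound, then for 180 s after EC20 dopamine to detect augmented signalling.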
D2 antagonist: HTS Assay for Allosteric Antagonists of the Human D2 Dopamine Receptor: Primary Screen for Antagonists; D(2) dopamine receptor (Homo sapiens), P14416; HEK293 TREx D2 cells, calcium flux, dopamine EC80; inhibition, % at 10 µM; 340,000 compounds, 2% hits; in the data active = inhibition above about 30%; inactive = below that, where a call was filed; also: 0% is about no effect
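Overnight-induced (tetracycline, 30 C) HEK293 T-REx cells carrying force-coupled D2 receive a no-wash calcium dye, then compound, then EC80 dopamine at 180 s; signals are read kinetically throughout.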
D2 ag-2: Beta-Arrestin HTS for Positive Allosteric Modulators of the Human D2 Dopamine Receptor: Agonists; D(2) dopamine receptor (Homo sapiens), P14416; DiscoveRx PathHunter D2 beta-arrestin, luminescence, 90 min; 100% = 57 uM dopamine signal; activation, % (concentration not given with the values); 360,000 compounds, 0.084% hits; in the data active = activation above about 40%; inconclusive = between about 15% and that limit
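DiscoveRx PathHunter D2 beta-arrestin cells (2,100/well) attached overnight, then compound-stimulated 90 min at 37 C in HBSS/10 mM HEPES/0.1% Tween-20 buffer; beta-galactosidase complementation read by luminescence after 1 h at ambient temperature. Dopamine 57 uM final (EC100) as control.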
Active calls of the source: *; ? = inconclusive; . = not tested or not shown. Most compounds without a hit are left out; they make up all but 2.4% or so of the library.

SMILES | D2 ag-1 | D2 PAM-1 | D2 PAM-2 | D2 antagonist | D2 ag-2
N#Cc1cnc(SCC(=O)Nc2ccccc2C(F)(F)F)nc1N | 1 | -7 | -1 | 32* | 0
COc1cccc(-c2nc(C(N)=O)c3c(n2)n(-c2ccc4c(c2)OCO4)c(=O)n3C)c1OC | -2 | . | -2 | . | .
Cn1c(=O)c2sccc2n2c(CCCC(=O)Nc3ccc(F)cc3F)nnc12 | 1 | -11 | 32* | 4 | -2
CCOC(=O)Cc1csc(NC(=O)COc2ccc3ccccc3c2)n1 | 1 | 3 | -4 | 59* | -1
O=C(c1ccc([N+](=O)[O-])cc1)N1CCN(c2ncccn2)CC1 | . | -1 | . | . | 5
Cn1nnc(NC(=S)NC(=O)c2cccc3c(Cl)cccc23)n1 | 0 | -49 | -5 | 3 | -10
O=C(NC12CC3CC(CC(C3)C1)C2)N1CCN(c2ccccn2)CC1 | 36* | -8 | -2 | 31* | 1
Cc1ccc(-n2c3c(c(=O)[nH]c2=O)C(NC(=O)C(C)(C)C)(C(F)(F)F)C(=O)N3)cc1 (stereo not given) | 0 | . | -9 | . | .
C/C(=N\NC(=O)c1cc2ccccc2cc1O)c1ccc2c(c1)OCO2 | 1 | 13 | -3 | 33* | -6
CCCCNC(=O)N1CCc2ccccc2C1 | -1 | -14 | 4 | -5 | -3
Cc1nc(N2CCCC2)ncc1C(=O)N1CCN(c2ccc(Cl)cc2)CC1 | 4 | . | 1 | . | .
CCN(CC(=O)Nc1c(F)cccc1F)C(=O)Cc1sc(C)nc1-c1ccc(F)cc1 | -1 | 11 | 17 | -3 | -3
CC1CCc2c(sc(NC(=O)Cc3ccccc3)c2C(=O)Nc2ccc(Cl)cc2)C1 (stereo not given) | -1 | . | 1 | . | .
O=C(NCCS(=O)(=O)N1CCN(c2ccc(F)cc2)CC1)c1cc(=O)c2ccccc2o1 | 0 | . | 9 | . | .
Cc1ccc(S(=O)(=O)N(CC(=O)N2CCOCC2)CC(=O)N2CCOCC2)cc1 | 0 | -6 | 31* | 5 | -1
CN1CCN(C(=O)c2ccccc2NC(=O)c2cccs2)CC1 | 1 | 5 | 5 | 37* | -3
C[C@@H]1CN([C@@H](C)CO)C(=O)c2cc(Br)cnc2O[C@H]1CN(C)C(=O)c1ccccc1F | . | . | . | . | -3
CC(Cc1ccccc1)NC(=O)C1(c2ccccc2)CCOCC1 (stereo not given) | 0 | -9 | -1 | 9 | -2
CC1CCN(CCOCCOc2ccccc2Br)CC1 | 2 | -18 | -28 | 13 | -4
CC(Sc1nnc(C2CC2)n1-c1ccccc1)C(=O)N1CCCC1 (stereo not given) | 0 | -3 | 0 | 5 | -3
CC1CC(C)CN(C(=O)COC(=O)c2ccc([N+](=O)[O-])o2)C1 (stereo not given) | 0 | 12 | -2 | 31* | 5
Cc1ccc(NC(=O)Cn2c(=O)n(-c3ccc(C)cc3)c(=O)c3c2cnn3C)cc1 | . | . | 19 | . | .
C=CC(C)(C)c1[nH]cnc1/C=C1\NC(=O)C(C(C)C)NC1=O (stereo not given) | 1 | 1 | 6 | 76* | 1
O=C(NCCS(=O)(=O)N1CCN(c2ccc(F)cc2)CC1)c1ccco1 | 0 | -7 | -13 | 33* | -4
CC(C(=O)N(C)Cc1cccc(F)c1)N1CCN(S(=O)(=O)c2ccc3c(c2)OCCCO3)CC1 (stereo not given) | 0 | -4 | -3 | 11 | 1
SMILES | D2 ag-1 | D2 PAM-1 | D2 PAM-2 | D2 antagonist | D2 ag-2
Cc1nn(Cc2ccc([N+](=O)[O-])cc2)c(=O)n1-c1ccc(F)cc1 | 0 | -14 | 17 | -17 | -3
CC(C)(C)c1ccc(NC(=O)CSc2n[nH]c(=O)n2-c2cccnc2)cc1 | 1 | -10 | 15 | -21 | -2
Cc1ccc(CN2CCN(Cc3cccc4c3OCO4)CC2CCO)cc1 (stereo not given) | 0 | -13 | -19 | 88* | -1
O=C1CC(c2ccc(Cl)cc2)CC(O)=C1C=NCCN1CCNCC1 (stereo not given) | 1 | . | 1 | 53* | .
COc1ccc(-c2nn(-c3ccccc3)cc2/C=N/NC(=O)c2cccc(S(=O)(=O)Nc3ccccc3Cl)c2)cc1 | 1 | 11 | -17 | 45* | 2
CCNC(=O)C1(C)CCCN1Cc1c(F)cccc1F (stereo not given) | . | -17 | . | . | -1
COc1ccccc1NC(=O)CN1CCN(C(=O)C2CCCO2)CC1 (stereo not given) | 2 | 28 | 6 | 2 | -3
Cc1cc(OCC(=O)Nc2ccncc2)ccc1Cl | 1 | -5 | -9 | 1 | 10
CN(C)c1ccc(-c2nc3ccccn3c2Nc2ccc3c(c2)OCCO3)cc1 | 0 | . | -3 | . | .
COCCn1c(C)cc(C(=O)Cn2nc(C(=O)O)c3ccccc3c2=O)c1C | 1 | -8 | -1 | 32* | 3
CCCCCCn1c(COc2ccccc2F)nnc1SCC(=O)c1c(N)n(C)c(=O)n(C)c1=O | -1 | . | 32* | -7 | .
Fc1ccc(-n2cc(CNCCc3ccccn3)c(-c3ccccc3Cl)n2)cc1 | -3 | -16 | -31 | 79* | 4
CCC1=C(OC(=O)N(CC)CC)N2C(=O)OC(=NCC(=O)OC)[C@]2(Cc2ccccc2)[C@H]2C1=CC[C@H]1C(=O)N(C)C(=O)[C@H]12 | 0 | -5 | 8 | -10 | -3
COc1ccc(C2/C(=C(/O)c3ccc(S(=O)(=O)N4CCOCC4)cc3)C(=O)C(=O)N2CCN2CCOCC2)cc1 (stereo not given) | 1 | -9 | -8 | 40* | -2
COc1ccc(C(=O)NNC(=O)CSc2nnc(-c3cccnc3)o2)cc1 | 0 | 2 | 42* | 3 | 0
COc1ccc(S(=O)(=O)Nc2ccc3c(c2)C(=O)N([C@H](C)CO)C[C@H](C)[C@@H](CN(C)Cc2ccncc2)OCCCC[C@@H](C)O3)cc1 | . | -7 | . | . | 1
CCN(CC)CCNC(=O)c1cc(Nc2ccc(OC)c(OC)c2)nc2ccccc12 | 0 | -23 | 12 | 43* | 0
CCCCN(C)C1=CC2=CC(=C(C#N)C#N)CCC2CC1 (stereo not given) | 140* | 13 | -19 | 73* | 10
Cc1ccc(C)c(NC(=O)C2CCCN(S(=O)(=O)c3c(C)noc3/C=C/N(C)C)C2)c1 (stereo not given) | -1 | -25 | -11 | 37* | -5
N#C/C(=C\c1ccc(N2CCCCC2)o1)C(=O)Nc1cccc(Br)c1 | 95* | -13 | -6 | 13 | -4
